Laboratory results as given in PubChem BioAssay (Tox21).
Records with an inconclusive call do not appear. The source made the active and inactive calls. Calls follow the shape of the full dose curve.

Legend:
[1] = biological target: Acetylcholinesterase (Homo sapiens) (UniProt P22303); assay: Acetylcholinesterase (AChE) small molecule antagonists: colormetric cell-based qHTS assay (AID 1347395); also: nearly all actives have a fitted effect of over 30% in size
Summary of the method: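 SH-SY5Y cells attached overnight, exposed to compound 30 min at 37 C, then given DTNB/acetylthiocholine; after 90 min at 37 C, colorimetric thiocholine read gives cellular AChE activity.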

[2] = biological target: Acetylcholinesterase (Homo sapiens) (UniProt P22303); assay: Acetylcholinesterase (AChE) small molecule antagonists: enzyme-based qHTS assay (AID 1347397); conditions: Potency: AChE enzyme activity inhibition; outcome: AChE enzyme activity inhibition; also: nearly all actives have a fitted effect of over 55% in size
Summary of the method: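 Colorimetric DTNB readout of acetylthiocholine hydrolysis, 10 min at room temperature, after 30 min room-temperature exposure of 50 mU/mL recombinant human enzyme to compound; DMSO vehicle control.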

[3] = biological target: Acetylcholinesterase (Homo sapiens) (UniProt P22303); assay: Acetylcholinesterase (AChE) small molecule antagonists: fluorescence cell-based qHTS assay (AID 1347398); conditions: Potency: AChE activity; outcome: AChE activity; also: nearly all actives have a fitted effect of over 50% in size
Summary of the method: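 Cellular AChE activity read as thiocholine from acetylthiocholine hydrolysis, detected by Thiolite Green fluorescence at 490/520 nm after 40 min at room temperature. Compounds were pre-incubated 30 min at 37 C on adherent SH-SY5Y cells.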

[4] = biological target: Acetylcholinesterase (Homo sapiens) (UniProt P22303); assay: Acetylcholinesterase (AChE) small molecule antagonists: enzyme-based qHTS assay with human liver microsomes (AID 1347399); conditions: Potency: qHTS inhibition; outcome: qHTS inhibition; also: nearly all actives have a fitted effect of over 60% in size
Summary of the method: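 Recombinant human AChE (50 mU/mL in the enzyme mix) and human liver microsomes (0.25 mg/mL final) were preincubated with compound and NADPH (0.25 mg/mL final) for 30 min at 37 C. Acetylthiocholine/DTNB was then added; thiocholine was read colorimetrically after 10 min at room temperature.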
% is scaled to controls: 0 for no effect and ±100 for the full control effect.

Acetylcholinesterase (Homo sapiens), sequence (P22303 whole entry, looked up): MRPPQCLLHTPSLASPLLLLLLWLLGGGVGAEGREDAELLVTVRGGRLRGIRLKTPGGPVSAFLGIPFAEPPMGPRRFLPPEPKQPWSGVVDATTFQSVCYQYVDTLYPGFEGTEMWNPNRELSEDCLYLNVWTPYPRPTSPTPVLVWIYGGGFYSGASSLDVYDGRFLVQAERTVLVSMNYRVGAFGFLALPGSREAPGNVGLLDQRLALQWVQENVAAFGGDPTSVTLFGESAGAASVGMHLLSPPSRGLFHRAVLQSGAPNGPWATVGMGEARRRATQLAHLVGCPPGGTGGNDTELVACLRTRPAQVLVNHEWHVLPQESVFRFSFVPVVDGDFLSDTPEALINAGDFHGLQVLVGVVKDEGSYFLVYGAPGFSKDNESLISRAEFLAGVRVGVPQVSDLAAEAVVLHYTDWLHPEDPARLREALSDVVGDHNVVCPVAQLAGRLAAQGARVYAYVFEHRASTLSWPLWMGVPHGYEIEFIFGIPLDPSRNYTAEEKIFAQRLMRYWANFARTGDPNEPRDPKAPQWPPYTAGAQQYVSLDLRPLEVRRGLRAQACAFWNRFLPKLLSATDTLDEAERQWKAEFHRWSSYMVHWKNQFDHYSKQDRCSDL

O=S(=O)(O)c1ccc(Nc2nc(Nc3ccc(/C=C/c4ccc(Nc5nc(Nc6ccc(S(=O)(=O)O)cc6)nc(N(CCO)CCO)n5)cc4S(=O)(=O)O)c(S(=O)(=O)O)c3)nc(N(CCO)CCO)n2)cc1
inactive: Potency [1] | Potency [2] | Potency [3] | Potency [4]

N#Cc1cscn1
inactive: Potency [1] | Potency [2] | Potency [3] | Potency [4]

O=C(Nc1ccc(Cl)cc1)Nc1ccc(Cl)c(C(F)(F)F)c1
inactive: Potency [1] | Potency [2] | Potency [3] | Potency [4]

Cc1cccc(C)n1
inactive: Potency [1] | Potency [2] | Potency [3] | Potency [4]

OC[C@@H](O)[C@H](O)[C@@H](O)[C@@H](O)CO
inactive: Potency [1] | Potency [2] | Potency [3] | Potency [4]

CCOC(=O)N1CCC(Nc2ccc(Cl)cc2N)CC1
inactive: Potency [1] | Potency [2] | Potency [3] | Potency [4]

O=S(=O)(O)c1cc(O)c2ccc(Nc3ccccc3)cc2c1
inactive: Potency [1] | Potency [2] | Potency [3] | Potency [4]

O=C1CCC(=O)N1
inactive: Potency [1] | Potency [2] | Potency [3] | Potency [4]

O=Cc1ccc(F)c(Br)c1
inactive: Potency [1] | Potency [2] | Potency [3] | Potency [4]

C/C=C/C=C/COC(=O)C(C)C
inactive: Potency [1] | Potency [2] | Potency [3] | Potency [4]

CC1=CCC2C(C1)C2(C)C (stereo unspecified)
inactive: Potency [1] | Potency [2] | Potency [3] | Potency [4]

Brc1cc2ccccc2c2ccccc12
inactive: Potency [1] | Potency [2] | Potency [3] | Potency [4]

C=C(C)C(=O)OCCOCC
inactive: Potency [1] | Potency [2] | Potency [3] | Potency [4]

O=S(O)(O)=S
inactive: activity, negative = inhibition [1] -0.643% [at 10.5 µM] | activity change, negative = inhibition [2] 0.136% [at 10.5 µM] | activity change, negative = inhibition [3] 2.89% [at 10.5 µM] | activity change, negative = inhibition [4] 0.162% [at 10.5 µM]
